The whole screen tested about 3,600 compounds, of which about 900 (25%) were called active. Not all results are given here. Potency and affinity values are given separately. Unmarked numbers belong to inactive results. No rule for the calls is given here.
What follows are compounds tested against Protein Tat (Human immunodeficiency virus type 1 group M subtype B (isolate HXB2)) (UniProt P04608) (assay: HIV-1 Tat–TAR interaction blockers – biochemical, fluorescence polarization, FAM-labeled TAR RNA, counter-screen for Vif-APOBEC3G degradation inhibitor project, dose response (AID 1117361)). Conditions: Tat-TAR RNA binding; series mostly up to 100 µM; inhibition: at the top concentration.

Structure (SMILES) | inhibition | outcome
N#CCOC(=O)c1sccc1-n1cccc1 | 4.73% | 
O=C(CSc1nnc(-c2ccc(F)cc2)o1)Nc1ccc(S(=O)(=O)N2CCCC2)cc1 | 10.8% | 
Cc1ccc(C(=O)Nc2cccc(C(=O)O)c2)cc1S(=O)(=O)N1CCOCC1 | 0.68% | 
Cc1nnc(NC(=O)c2ccc(C)c(S(=O)(=O)N3CCOCC3)c2)s1 | 3.38% | 
N#CC(=C1SC=CS1)c1nc(-c2ccccc2)cs1 | 9.55% | 
CCOC(=O)C1CCN(c2ncnc3cc(OC)c(OC)cc23)CC1 |  | inactive
CCOC(=O)C1CCN(Cc2cnc(Oc3ccc(OC)cc3)s2)CC1 | 3.38% | 
CCOC(=O)CSc1nnc(-c2ccco2)n1C | 17.6% | 
CSc1ncccc1C(=O)OCC(=O)N1CCOCC1 |  | inactive
CCN(CC)c1ccc(N=Cc2ccc(N(CC)CC)cc2O)cc1 |  | inactive
CCOC(=O)C1C(=O)CC(C)(O)C(C(=O)OCC)C1c1cc(Br)ccc1OC (stereo unspecified) | 4.05% | 
O=C(CSc1nnc(-c2cccnc2)n1Cc1ccco1)c1ccc(Br)cc1 | 21.6% | 
COc1cccc(-c2nn3c(-c4ccccn4)nnc3s2)c1 |  | inactive
N#Cc1ccc(CSc2nnc(Cc3cccs3)n2Cc2ccco2)cc1 | 26.4% | 
O=C(CCCCn1c(=O)[nH]c2ccsc2c1=O)NCc1cccnc1 | 4.09% | 
COC(=O)c1cc(=O)nc2sc(-c3ccc(F)cc3)nn12 |  | inactive
COc1c(OC(C)=O)ccc(/C=C/c2ccc3ccccc3n2)c1[N+](=O)[O-] | 4.05% | 
COC1=C(OC)C(=O)C(Sc2ccc3ccccc3c2)=CC1=O |  | inactive
CCNC(=O)NC(=O)COC(=O)CNC(=O)COc1ccccc1 |  | inactive
CCOC(=O)CNc1nc(-c2ccncc2)nc2ccccc12 |  | inactive
Cc1ccc(NC(=O)C(=O)c2c(-c3ccccc3)cc3ccccn23)cc1S(=O)(=O)N1CCOCC1 | 2.34% | 
O=C(C1CC(c2ccccc2O)=NO1)N1CCCCC1 (stereo unspecified) | 6.76% | 
Cc1ccc(NC2=NCCCCC2)cc1C |  | inactive
Oc1ccc(/C=N/N2CCCCC2)c(O)c1 | 3.67% | 
Cc1ccc(C(C[N+](=O)[O-])Sc2ccc(N)cc2)cc1 (stereo unspecified) |  | inactive
CCCCc1ccc(NC(=O)CC(C)(C)C)cc1 | 1.65% | 

Structure (SMILES) | inhibition | outcome
COC(=O)c1sccc1NC(=O)CC1C(=O)NCCN1C(=O)Nc1ccccc1 (stereo unspecified) |  | inactive
COc1ccc(C2SCC(C(=O)NCc3ccc(F)cc3)N2C(C)=O)cc1 (stereo unspecified) |  | inactive
O=C(Nc1ccc(F)c(Cl)c1)c1cccnc1 | 7.68% | 
O=C(NNC(=O)c1cccnc1)Nc1ccc([N+](=O)[O-])cc1 |  | inactive
Cc1ccc(S(=O)(=O)C2(C(=O)Nc3cccc(F)c3)CC2)cc1 | 3.38% | 
CC(C)Cc1cc(C(=O)Nc2cccc(O)c2)no1 |  | inactive
CN1CCN(C(CNC(=O)c2ccc(Br)o2)c2ccc(F)cc2)CC1 (stereo unspecified) | 3.01% | 
CCOc1ccc(C2c3c(oc4ccccc4c3=O)C(=O)N2CCCN2CCOCC2)cc1 (stereo unspecified) | 8.78% | 
COc1ccc(C(C(C(=O)c2cccs2)N2CCOCC2)N2CCOCC2)cc1OC (stereo unspecified) | 12.8% | 
CN(C(=O)c1ccc(OC2CCN(S(=O)(=O)N(C)C)CC2)cc1)C1CCCCC1 | 14.8% | 
Cc1cccc2nc(C(=O)Nc3cccc(C(=O)NC4CC4)c3)cn12 | 2.47% | 
COc1ccc(NC(=O)Cc2ccc(Cl)cc2)cc1NC(=O)c1ccco1 |  | inactive
O=C(Nc1ccccc1)NC1CCN(CCCN2C(=O)c3ccccc3C2=O)CC1 | 3.41% | 
COc1ccc(N2CCN(CCNC(=O)Nc3ccc(Cl)cc3)CC2)cc1 | 4.05% | 
Cc1ccc(NC(=O)Nc2ccc3c(c2)nc(C)n3C)cc1 |  | inactive
Cc1cc2nc(C)n(CCCNC(=O)Nc3ccc(F)cc3)c2cc1C |  | inactive
CC(=O)c1cccc(NC(=O)NCCS(C)=O)c1 (stereo unspecified) | 2.03% | 
Cc1ccc(NCc2nnc(SCC(=O)N(Cc3ccccc3)C(C)(C)C)o2)c(C)c1 | 3.38% | 
CNC(=O)C(=O)N/N=C/c1cccnc1 | 13.2% | 
O=C(CN(C(=O)c1cc2c(s1)CCC2)C1CCCC1)NCc1cccs1 | 8.11% | 
CCCc1nc2ccccc2c(=O)n1NC(=O)c1c(O)c2cccc3c2n(c1=O)CCC3 | 3.38% | 
COC(=O)Cc1cc(=O)[nH]c(/N=C(\N)Nc2ccc(C)cc2)n1 |  | inactive
O=C(N/N=C\c1ccc(Cl)cc1)C1=NOC2COC3(CCN(c4ccc([N+](=O)[O-])cc4)CC3)OCC12 (stereo unspecified) |  | inactive
CCC(C)N1CC23C=CC(O2)C(C(=O)OC)C3C1=O (stereo unspecified) | 2.7% | 
COCC(=O)Nc1sc2c(c1C(=O)OC)C(C(=O)OC)CC2 (stereo unspecified) | 12.8% | 
CCOC(=O)C1=C(Cc2ccc(Cl)cc2)C(=O)c2ccccc2C1=O | 2.34% | 

Structure (SMILES) | inhibition | outcome
CCOC(=O)c1c2c(n(Cc3ccccc3)c1C)C(=O)C(=O)c1ccccc1-2 |  | inactive
O=C(Nc1ccccc1N1CCCCC1)c1ccccc1F |  | inactive
COc1c(F)c(F)c(C(=O)Nc2ccccc2N2CCN(C(C)=O)CC2)c(F)c1F |  | inactive
COc1ccc(S(=O)(=O)N(C(C)=O)c2ccc3oc(=O)sc3c2)cc1 | 25.9% | 
O=C1C(Cl)=C(Oc2ccccc2)C(=O)c2ccccc21 | 7.01% | 
CC(OC(=O)c1cccc(O)c1)C(=O)N(C)Cc1ccccc1 (stereo unspecified) |  | inactive
CC(=O)Nc1ccc(NC(=O)c2sc3nc4c(c(-c5ccc(C)cc5)c3c2N)CCC4)cc1 | 11.5% | 
CSc1ncccc1C(=O)NCc1nnc2ccccn12 |  | inactive
O=C(Cn1c(NCCO)nc2ccccc21)NCC(F)(F)F |  | inactive
O=C(CSc1nnc(CN2CCCCC2)n1-c1ccccc1)c1ccc2c(c1)OCO2 | 0.68% | 
CC(NC(=O)c1ccco1)C(=O)N1CCc2ccccc2C1 (stereo unspecified) | 11.5% | 
O=C(CN(C1CCCCC1)C1CCCCC1)N1CCc2ccccc2C1 | 5.41% | 
Cc1ccc([C@H]2C(C(=O)O)=CC[C@@H](c3cccc(Cl)c3)N2S(=O)(=O)c2ccc(C)cc2)cc1 |  | inactive
COc1ccccc1-n1nnnc1SCC(=O)Nc1cc(C)on1 | 1.35% | 
O=c1cc2oc3cc(O)c(O)cc3c(-c3ccccc3O)c-2cc1O | 10.3% | 
OC(CN1CCCCC1)CN1CCCCC1 | 9.46% | 
CS(=O)(=O)N(CC(=O)N1CCN(Cc2ccccc2)CC1)c1ccc2c(c1)OCCO2 |  | inactive
CSCCC(CO)NC(=O)OCc1ccccc1 (stereo unspecified) | 2.7% | 
C[C@H](NC(=O)OCc1ccccc1)C(=O)NNC(=O)[C@H](C)NC(=O)OCc1ccccc1 | 16.5% | 
O=C(Nc1nnc(C2CC2)o1)c1ccc(S(=O)(=O)N2CCCc3ccccc32)cc1 |  | inactive
Cc1ccc(N2CC(NC(=O)N3CCN(C(=O)c4ccco4)CC3)CC2=O)cc1 (stereo unspecified) | 6.35% | 
CSc1ccc(C2Nc3ccccc3-c3cc(C)nn32)cc1 (stereo unspecified) | 2.05% | 
COc1ccc(S(=O)(=O)Nc2ccc3c(c2)OCO3)cc1C | 4.77% | 
O=C(CCc1ccc(S(=O)(=O)NCCc2ccccc2)cc1)Nc1ccc2c(c1)OCO2 | 1.36% | 
O=C(Nc1ccc2c(c1)OCO2)c1cccc(S(=O)(=O)N2CCCC2)c1 |  | inactive
O=S(=O)(Nc1ccc2c(c1)OCCO2)c1cnc[nH]1 |  | inactive

Structure (SMILES) | inhibition | outcome
CS(=O)(=O)N1CCCCC1CCN1CCCCC1 (stereo unspecified) | 3.67% | 
CC1(C)CC(=O)C(C2NCCc3ccccc32)=C(O)C1 (stereo unspecified) |  | inactive
CCN(CC)CC(=O)Nc1nn(-c2ccccc2)nc1C(N)=O |  | inactive
Cc1ccc(S(=O)(=O)n2cnc3ccccc32)c(C)c1 |  | inactive
CCCCNC(=O)c1c(O)c2cccc3c2n(c1=O)CCC3 | 5.41% | 
N#CC1(c2ccc(NC(=O)c3ccccc3F)cc2)CCCC1 |  | inactive
CCCCCn1c(CN2CCN(c3cc(Cl)ccc3C)CC2)nc2c1c(=O)[nH]c(=O)n2C | 0.68% | 
CCOc1c(OC)cccc1C1CC(=O)Nc2cc3c(cc21)OCCO3 (stereo unspecified) |  | inactive
CCc1ccccc1N(CC)C(=O)CCc1nc(-c2ccc(C)cc2)no1 | 0.68% | 
NS(=O)(=O)c1ccc(NC(=O)COC(=O)CC2Sc3ccccc3NC2=O)cc1 (stereo unspecified) |  | inactive
COc1cc(C(C2C(=O)CC(C)(C)CC2=O)C2C(=O)CC(C)(C)CC2=O)cc(OC)c1OC | 6.35% | 
O=C(Nc1cc(Cl)ccc1Oc1ccccc1)c1cnccn1 | 1.36% | 
Cc1cn(C2CCCCO2)c(=O)[nH]c1=O (stereo unspecified) | 3.67% | 
CN(C)NC1CCS(=O)(=O)C1 (stereo unspecified) | 27% | 
Cn1nnnc1SCC(=O)NCc1ccco1 | 22.3% | 
O=C(Cn1cnc2c(nnn2Cc2ccc(F)cc2)c1=O)NCc1ccco1 | 6.82% | 
COc1ccc2c(c1OC)C(=O)OC2Nc1nc(-c2cc3cc([N+](=O)[O-])ccc3oc2=O)cs1 (stereo unspecified) |  | inactive
CCOc1ccc(CCNC(=O)C2CC(C)=CCC2C(=O)O)cc1OCC (stereo unspecified) | 1.67% | 
CCC(Sc1nc2cc(OC)c(OC)cc2c(=O)n1Cc1ccco1)C(=O)NCCOC (stereo unspecified) | 1.36% | 
COc1ccc2c(=O)c3c(=O)n(-c4ccc(C)cc4)c(-c4ccccc4)nc3oc2c1 |  | inactive
CCN1/C(=C(\O)c2ccccc2)C(=O)c2ccccc2S1(=O)=O | 6.08% | 
COc1ccc(C2C(C#N)=C(N)Oc3n[nH]c(C)c32)cc1Cn1nnc2ccccc21 (stereo unspecified) |  | inactive
NC(=O)C1CCN(C(=O)C23CC4CC(CC(C4)C2)C3)CC1 | 2.05% | 

— PubChem BioAssay AID1117361 (Southern Research Institute, 2015)
